This is an account of results in PubChem BioAssay (NCATS).

Records with an inconclusive call do not appear. Calls of active or inactive are those of the source. Calls follow the shape of the dose curve; as a rule, active = well fitted inhibition curve with a large enough effect; inconclusive = small, poorly fitted or top-dose-only effect; inactive = flat fitted curve, though single readings scatter.

Holding throughout (assay): qHTS profiling for inhibitors of Plasmodium falciparum proliferation (AID 504749); also: nearly all actives have a fitted effect of over 60% in size
Details in all cases: P. falciparum in erythrocytes, SYBR Green DNA, 72 h; series mostly up to 28.7 µM

One test has as its system CP194. In outline:
(§1)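 Readout was DNA-dye fluorescence from lysed cultures, ex 485/em 535 nm. Parasitized red cells had grown 72 h with compound; data scaled between 0.29 uM artemisinin and DMSO wells and corrected using vehicle-only plates.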

The subject of a further test is CP201. In outline: as §1
A further test relates to CP203. In outline: as §1
The next test concerns CP211. In outline: as §1
A further test has as its system CP215. In outline:
as §1

The next test concerns CP217. In outline: as §1
For another test, the system named is CP237. In outline: as §1
The subject of another test is CP238. In outline:
as §1

In the next test the test system is CP247. In outline: as §1
Another test relates to CP250. In outline:
as §1

For the next test, the system named is CP252. In outline: as §1
A further test relates to CP256. In outline:
as §1

Another test deals with CP260. In outline:
as §1

Another test concerns CP262. In outline: as §1
In another test the test system is CP265. In outline: as §1
A further test deals with CP266. In outline: as §1
For a further test, the system named is CP268. In outline: as §1
For a further test, the system named is CP269. In outline:
as §1

In a further test the test system is CP286. In outline: as §1
A further test concerns CP192. In outline:
as §1
Potency is read from the fitted curve at half-maximal effect.

Turning to `CC[N+](CC)(CCNC(=O)C(=O)NCC[N+](CC)(CC)Cc1ccccc1Cl)Cc1ccccc1Cl`, the Potency is 2.39 µM (active) in the test with CP194; 4.78 µM (active) with CP201; 1.35 µM (active) in the test on CP203; 1.07 µM (active) in the test on CP211; 3.79 µM (active) with CP215; 7.94 µM (active) in the test on CP217. In addition, the Potency in the test on CP237 is 3.16 µM (active); in the test on CP238, 2.51 µM (active); in the test with CP247, 3.55 µM (active); in the test on CP250, 2.51 µM (active); in the test on CP252 it was 4.47 µM (active); in the test on CP256, 0.398 µM (active). For the same compound, the Potency was 1.58 µM (active) in the test with CP260; 0.849 µM (active) in the test on CP262; 0.562 µM (active) in the test on CP265; 2.69 µM (active) with CP266; 7.57 µM (active) in the test with CP268; 4.78 µM (active) with CP269. Also, in the test with CP286, the Potency is 0.891 µM (active).
With `CN1CCC(=C2c3ccccc3Sc3ccccc32)CC1`, the Potency is 10.7 µM (active) in the test on CP194; 13.5 µM (active) with CP211; 9.53 µM (active) in the test on CP215; 11.2 µM (active) with CP217; 8.91 µM (active) in the test on CP237; 11.2 µM (active) in the test with CP238. For the same compound, the Potency was 7.94 µM (active) with CP247; 11.2 µM (active) in the test with CP250; 7.08 µM (active) in the test with CP252; 11.2 µM (active) in the test with CP256; 8.91 µM (active) with CP260; 7.08 µM (active) in the test on CP265. In addition, the Potency was 13.5 µM (active) in the test with CP269 and 11.2 µM (active) in the test on CP286.
As for `CCOc1ccc(Cc2nccc3cc(OCC)c(OCC)cc23)cc1OCC`, the Potency entry in the test on CP192, in the test on CP203, in the test on CP238, with CP247, in the test on CP250 and with CP252 was “inactive” in each case. For the same compound, the Potency result in the test with CP260, with CP262, in the test on CP265, in the test with CP266, with CP268 and in the test with CP269 was “inactive” each time. The Potency entry with CP286 was “inactive”.
On to `C[C@@H](CN(C)C)CN1c2ccccc2Sc2ccccc21`, for which the Potency result with CP192, with CP211, with CP215, in the test with CP217, with CP237 and in the test on CP238 was “inactive” throughout. Also, the Potency result with CP247, in the test with CP250, in the test with CP252, with CP256, in the test on CP260 and in the test on CP262 was “inactive” throughout. For the same compound, the Potency entry in the test with CP265, in the test with CP266 and in the test on CP286 was “inactive” throughout.
On to `C[C@@H]1C[C@H]2[C@@H]3CCC4=CC(=O)C=C[C@]4(C)[C@@]3(F)[C@@H](O)C[C@]2(C)[C@H]1C(=O)CO`, for which the Potency entry in the test on CP194, in the test on CP201, in the test with CP211, with CP215, in the test on CP217 and in the test on CP238 was “inactive” throughout. In addition, the Potency result in the test on CP247, in the test on CP250, with CP252, in the test with CP256, in the test with CP260 and in the test on CP262 was “inactive” each time. Further, the Potency entry in the test with CP265, in the test on CP268, in the test on CP269 and with CP286 was “inactive” in each case.
For `O=C1OC(c2ccc(O)cc2)(c2ccc(O)cc2)c2ccccc21`, the Potency entry in the test with CP194, with CP201, in the test with CP203, in the test with CP211, in the test with CP215 and in the test on CP217 was “inactive” in each case. For the same compound, the Potency entry with CP237, in the test with CP238, with CP247, in the test with CP250, in the test on CP252 and in the test with CP256 was “inactive” in each case. The Potency entry in the test with CP260, in the test on CP262, with CP265, in the test on CP266, with CP268 and with CP269 was “inactive” throughout. Moreover, in the test with CP286, the Potency entry is “inactive”.
Consider `COc1c(C)c2c(c(O)c1C/C=C(\C)CCC(=O)O)C(=O)OC2`, for which the Potency was 4.55 µM (active) with CP194; 5.73 µM (active) in the test with CP201; 4.55 µM (active) with CP211; 3.22 µM (active) in the test on CP215; 2.51 µM (active) with CP217; 3.55 µM (active) in the test on CP237. Moreover, the Potency with CP238 was 3.16 µM (active); in the test with CP250, 3.16 µM (active); in the test on CP252 it was 2.51 µM (active); with CP256 it was 3.16 µM (active); in the test with CP260, 3.16 µM (active); with CP265, 3.16 µM (active). Also, the Potency was 5.1 µM (active) with CP269 and 3.16 µM (active) in the test with CP286.
Regarding `CNCCC=C1c2ccccc2CCc2ccccc21`, the Potency in the test with CP203 was 7.57 µM (active); in the test with CP265, 7.94 µM (active). The Potency entry in the test with CP268 was “inactive”.
Consider `CC(C)N=C(N)/N=C(\N)Nc1ccc(Cl)cc1`, for which the Potency entry with CP192, in the test with CP238, with CP266 and in the test on CP268 was “inactive” in each case. Also, the Potency with CP256 was 0.708 µM (active); with CP262 it was 2.28 µM (active).
In the case of `COc1ccc(CN2CCN(C(c3ccc(F)cc3)c3ccc(F)cc3)CC2)c(OC)c1OC`, the Potency is 15.1 µM (active) in the test with CP194; 15.1 µM (active) in the test on CP201; 13.5 µM (active) in the test on CP203; 16.9 µM (active) in the test on CP211; 11.2 µM (active) in the test with CP217; 8.91 µM (active) in the test with CP237. Also, the Potency in the test on CP247 was 10 µM (active); with CP250 it was 8.91 µM (active); in the test on CP252 it was 10 µM (active); with CP260, 7.94 µM (active); in the test on CP265, 11.2 µM (active); with CP269, 15.1 µM (active). Also, the Potency in the test on CP286 is 7.08 µM (active).
`C#C[C@]1(OC(C)=O)CC[C@H]2[C@@H]3CCC4=C[C@@H](OC(C)=O)CC[C@@H]4[C@H]3CC[C@@]21C`: the Potency entry in the test with CP194, in the test on CP201, in the test on CP203, with CP211, with CP215 and in the test on CP217 was “inactive” throughout. Also, the Potency result in the test on CP237, in the test with CP238, with CP247, with CP250, in the test with CP252 and in the test on CP256 was “inactive” in each case. Further, the Potency result with CP260, in the test on CP262, in the test on CP265, with CP266, with CP268 and with CP269 was “inactive” each time. In addition, the Potency entry with CP286 was “inactive”.
